GRP78 ERSR act: qHTS for Inducers of the Endoplasmic Reticulum Stress Response (ERSR) in Human Glioma: qHTS; U87-MG GRP78 promoter luciferase reporter, 16 h; hit rate 0.02% among 420,000; AID 602332, 2012; Potency, µM, without a hit: at the top dose activation, hits mostly activators; also: series mostly up to about 76 µM; % of control where 0% means no effect; nearly all actives have a fitted effect of over 35% in size
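Stably transfected U87-MG human glioma cells carrying a GRP78-based luminescent sensor were seeded at 1000 cells/well, pin-dosed with compounds and incubated 16 h. Luciferase reagent was then added, and end-point luminescence was read after 10 min at room temperature.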
GLP-1R inv ag: qHTS of GLP-1 Receptor Inverse Agonists (Inhibition Mode); hit rate 1.6% among 410,000; HEK293 GLP-1R CRE-luciferase, luminescence, 24 h; GLP-1R form is constitutively active; AID 624417, 2012; Potency, µM (series often up to 38.3 µM), for inactives: top-dose activity change, negative = inhibition, usual class: inhibitors; Glucagon-like peptide 1 receptor (Homo sapiens), P43220; also: % is scaled to controls: 0 for no effect and ±100 for the full control effect; nearly all actives have a fitted effect of over 55% in size
Target sequence (P43220 whole entry, looked up): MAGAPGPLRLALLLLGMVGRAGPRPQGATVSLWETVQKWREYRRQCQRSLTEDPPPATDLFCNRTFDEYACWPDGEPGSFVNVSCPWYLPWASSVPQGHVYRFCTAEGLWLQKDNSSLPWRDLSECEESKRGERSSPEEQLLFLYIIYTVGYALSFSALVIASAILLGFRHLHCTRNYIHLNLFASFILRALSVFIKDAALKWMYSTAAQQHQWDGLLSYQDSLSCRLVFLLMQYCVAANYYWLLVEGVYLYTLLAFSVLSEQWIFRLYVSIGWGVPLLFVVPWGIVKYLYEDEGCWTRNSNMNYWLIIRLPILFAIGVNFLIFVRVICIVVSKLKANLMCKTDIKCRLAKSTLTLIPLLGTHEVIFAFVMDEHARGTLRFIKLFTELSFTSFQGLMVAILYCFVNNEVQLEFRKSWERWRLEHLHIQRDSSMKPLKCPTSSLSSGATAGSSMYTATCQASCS
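GLP-1R inverse agonism mode: basal reporter luminescence in engineered HEK293 cells measured after one day of compound exposure at 37 deg C, with a 12 min room-temperature detection step.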
PTHR1 agonist: qHTS for PTHR1 Agonists: Primary Screen; Potency, µM (doses to about 115 µM), for the others: top-dose activation, usual class: activators; AID 743266, 2014; Parathyroid hormone/parathyroid hormone-related peptide receptor (Homo sapiens), Q03431; hit rate 0.075% among 410,000; HEK293 GP2 PTHR1 cells, GloSensor cAMP luminescence, 1 h; also: nearly all actives have a fitted effect of over 55% in size
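HEK-293-derived GP2 cells expressing PTHR1 and a GloSensor cAMP reporter, 3,000/well, plated overnight, given luciferin plus IBMX (each 0.5 mM as added) for 1 h at 37 °C, then compound for 1 h at 37 °C. Luminescence was read after 15 min at room temperature.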
GLS inhibitor: qHTS for Inhibitors of Glutaminase (GLS); Glutaminase kidney isoform, mitochondrial (Homo sapiens), O94925; Potency, µM (top dose mostly 45.5 µM), for inactives: top-dose activity change, negative = inhibition, usual class: inhibitors; GLS enzymatic activity, qHTS titration; hit rate 0.21% among 410,000; also: % is scaled to controls: 0 for no effect and ±100 for the full control effect
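Enzyme dispensed in phosphate buffer (45 mM, pH 8.2, 0.02% Tween-20), compounds pinned in, then 1 mM L-glutamine solution and the glutamate oxidase–HRP–Amplex Red mix added; fluorescence read immediately and again after 30 min at room temperature.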
GLP1R ag: qHTS of GLP-1 Receptor Agonists; Potency, µM (top dose mostly 45.6 µM), without a hit: at the top dose activation, usual class: activators; HEK293 GLP-1R CRE-luciferase, luminescence, 4-6 h; cells express a hypersensitive GLP-1R form; Glucagon-like peptide 1 receptor (Homo sapiens), P43220; hit rate 0.007% among 380,000; also: % of control where 0% means no effect
12-LOX inh: Primary qHTS assay for inhibitors of human arachidonate 12S-lipoxygenase (ALOX12): Round 2; purified 12hLO, xylenol orange hydroperoxide absorbance; AID 1671190, 2021; Potency, µM (doses to about 108 µM), for the others: at the top dose activity change, negative = inhibition, actives largely listed as inhibitors; hit rate 1.1% among 580,000; also: % is scaled to controls: 0 for no effect and ±100 for the full control effect
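Purified human 12hLO at 150 nM in 25 mM Hepes, 0.01% Triton X-100, pH 7.0, preincubated 15 min at room temperature with compound. Reaction started with 40 uM arachidonic acid, 30 min at room temperature. Hydroperoxide measured by Fe-xylenol orange, 573/405 nm absorbance ratio.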
* hit, by the source's call; i = inactive; u = inconclusive; x = not tested or not shown; [ ] = dose if it differs, or a comment. In the library only some 2.3% were active in any assay of this set; here they are far more common. Calls follow the shape of the dose curve; as a rule, active = well fitted curve in the direction sought with a large enough effect; inconclusive = small, poorly fitted or top-dose-only effect, or another doubt; inactive = no such curve, though single readings can be large; an effect the other way counts as inactive or inconclusive. Potency is read from the fitted curve at half-maximal effect.

SMILES	GRP78 ERSR act	GLP-1R inv ag	PTHR1 agonist	GLS inhibitor	GLP1R ag	12-LOX inh
O=C(NC(=S)Nc1cccc(NC(=O)c2ccccc2)c1)c1cccc([N+](=O)[O-])c1	-3%	-1%	-3%	-3%	-7%	28µM*
O=C(Nc1ccc(C(=O)N2CCC(O)(c3ccc(Cl)c(C(F)(F)F)c3)CC2)cc1)c1ccc(Br)o1	-4%	10µM*	-42%	0%	-3%	u
COc1ccc(Cl)cc1C(=O)NNC(=O)C1CCCC(C(F)(F)F)C1 (configuration not stated)	x	x	x	x	x	49%
C/C(=N\Nc1ccc(Cl)c(C(=O)O)c1)c1cccc2ccccc12	0%	9%	-2%	11µM*	-4%	-20%
CC1CCC(C(=O)Nc2ccc(Br)cc2)CC1 (configuration not stated)	x	x	x	x	x	15%
CCc1cccc(OCCCCN(CC)CC)c1	3%	u	i	7%	0%	1.1µM*
CCOC(=O)[C@H]1[C@H]2COc3ccc(Cl)cc3[C@@H]2N2C(=O)c3cc(Br)ccc3NC(=O)[C@@]12C	-1%	3.5µM*	-10%	3%	-2%	u
Cc1cc(C)c(NC(=O)c2ccc(CNS(=O)(=O)c3cc(C(F)(F)F)ccc3Cl)cc2)c(C)c1	-5%	6.3µM*	-8%	1%	-34%	-18%
COc1ccc2cc(C(=O)Nc3ccc(Nc4ccccc4)cc3)[nH]c2c1	x	x	x	x	x	13%
O=C(N/N=C/c1cc(Br)cc(Cl)c1O)c1ccc2c(c1)OCO2	-2%	2.5µM*	-8%	6%	4%	22µM*
Oc1ccc(-c2csc(Nc3cccc4ccccc34)n2)cc1O	12%	-3%	i	-16%	17%	13µM*
S=C(NCc1ccncc1)Nc1ccc(Br)cc1	-4%	-21%	-58%	-9%	9%	u
O=C1/C(=C/c2ccco2)SC(=S)N1CC1CCCO1 (configuration not stated)	8%	3%	i	15%	9%	u
CCc1ccc(C(C)NC(=O)c2ccc3c(c2)OCO3)cc1 (configuration not stated)	-1%	11µM*	-13%	-1%	12%	288%
O=C(Cn1cnc2onc(-c3ccc(Cl)cc3)c2c1=O)Nc1ccc(F)cc1	0%	3%	i	0%	x	45µM*
COC(=O)CNC(=O)Cc1c(C)n(C(=O)c2ccc(Cl)cc2)c2ccc(OC)cc12	1%	u	20%	3%	8%	-4%
COC(=O)CC1C(=O)NCCN1S(=O)(=O)c1ccc(Cl)cc1C(F)(F)F (configuration not stated)	x	x	x	x	x	19%
C[C@@H](C(=O)NCc1ccco1)N1C(=O)N2CCc3c([nH]c4ccccc34)[C@@]2(C)C1=O	-3%	u	u	7%	-3%	24%
COc1ccccc1C(=O)Nc1cc(Cl)ccc1O	3%	1%	-12%[57.5 µM]	3%	-16%	3%
O=C(Nc1cccc(C(=O)NC2CC2)c1)c1cccc(S(=O)(=O)Nc2ccc(F)cc2)c1	x	x	x	x	x	-4%
CCc1cccc(CC)c1N(COC)C(=O)Cn1cnc2ccccc21	-4%	u	i	-5%	12%	-31%
COC(=O)C1=C(N)OC2=C(C(=O)CCC2)C1c1ccccc1Cl (configuration not stated)	x	x	x	x	x	5%
CN1CCN(CCOCCOc2c(Cl)cc(Cl)cc2Cl)CC1	-5%	11µM*	-53%	0%	-3%	u
CC(C)c1ccc(CN(Cc2ccco2)c2cnc(S(C)(=O)=O)nc2C(=O)Nc2ccccc2)cc1	-2%	5µM*	-20%	-1%	x	-12%
CCOc1ccc(Nc2nc(Cc3nnc(SCC(=O)c4ccc(C)c(C)c4)o3)cs2)cc1	0%	11µM*	-90%	21%	4%	-1%
CC(C)C[C@@H](C(=O)NCc1ccco1)N1C(=O)N2CCc3c([nH]c4ccccc34)[C@@]2(C)C1=O	-4%	10µM*	-15%	1%	-1%	-27%
Cc1ccc(-c2nc(-c3ccccn3)no2)cc1	-14%	0.89µM*	-5%	3%	-28%	-10%

Compound activity from PubChem BioAssay.
